Data published in PubChem BioAssay AID1006 (Sanford-Burnham Center for Chemical Genomics, 2008).
In all, about 200,000 compounds went through this assay and about 3,000 (1.5%) were called active. Only a selection was taken, and actives are over-represented in it overall. A number with no mark means an inactive call.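 The calls were made as follows: active = inhibition above about 50% when tested at 10 µM (limit read from the data); inactive = the rest.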

Each compound was assayed against Luciferin 4-monooxygenase (Photinus pyralis) (UniProt P08659) (assay: inhibition of purified FLuc reporter enzyme – biochemical, luminescence, ATPLite, artefact control for luciferase-based inhibitor screens, primary screen (AID 1006)). Settings: ATPLite firefly luciferase biochemical luminescence, 10 min; at 10 µM; stronger effect = higher value.
Sequence of Luciferin 4-monooxygenase (Photinus pyralis) (P08659 whole entry, looked up): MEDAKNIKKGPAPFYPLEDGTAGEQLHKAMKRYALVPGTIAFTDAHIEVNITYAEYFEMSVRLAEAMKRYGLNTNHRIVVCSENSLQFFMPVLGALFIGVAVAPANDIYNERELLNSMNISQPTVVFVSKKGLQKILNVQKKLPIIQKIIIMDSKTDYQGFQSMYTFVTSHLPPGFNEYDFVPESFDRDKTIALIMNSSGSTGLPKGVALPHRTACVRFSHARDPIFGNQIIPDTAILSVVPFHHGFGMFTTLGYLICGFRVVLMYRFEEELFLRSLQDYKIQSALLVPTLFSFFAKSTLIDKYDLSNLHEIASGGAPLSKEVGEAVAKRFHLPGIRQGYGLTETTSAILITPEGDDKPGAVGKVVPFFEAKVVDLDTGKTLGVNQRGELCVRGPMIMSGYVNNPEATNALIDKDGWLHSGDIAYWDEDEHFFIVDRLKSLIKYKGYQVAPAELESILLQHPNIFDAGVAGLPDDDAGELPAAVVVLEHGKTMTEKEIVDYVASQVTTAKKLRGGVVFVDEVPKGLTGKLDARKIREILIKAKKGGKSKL
In the case of `CCCCN(C)CCNC(=O)CSCc1ccc(C)cc1`, the inhibition is reported as -9.7%. `CC1CN(C(=S)SCC(=O)c2ccccc2)CC(C)O1` (configuration not stated) was tested, and the inhibition was 4.3%. `COc1ccc(-c2cc3ccc(OCc4nn[nH]n4)cc3oc2=O)cc1` was tested, and the inhibition was 81.4% (active). `Cc1cc(N/N=C/c2ccccc2F)c2ccccc2n1` showed an inhibition of -7.5%. Work on `O=C(CCC(=O)N1CCCC1)Nc1ccc([N+](=O)[O-])cc1` yielded an inhibition of -1.6%. For `COC(=O)c1cccnc1NC(=S)NC(C)C`, the inhibition was 9.9%. `Cc1ccnc2nc(C(=O)Nc3nnc(-c4ccccc4)o3)nn12` gave an inhibition of -2.4%. `COc1ccc(C2=NN(c3ccccc3)C(c3cccs3)C2)cc1` (configuration not stated) gave an inhibition of 5.5%. Compound `Cc1nnc(N/N=C/C2CC=CCC2)[nH]c1=O` (configuration not stated) has an inhibition of -4%. `O=C(Nc1nnc(Cc2ccc(Cl)cc2)s1)c1cccnc1` showed an inhibition of 7.5%. Work on `COc1nc(-c2ccc(Cl)cc2)ccc1-c1noc(-c2cccs2)n1` yielded an inhibition of -3.8%. For `O=C(Nc1ccc(NC(=O)c2cccs2)cn1)c1ccco1`, the inhibition was 83.2% (active). In the case of `NS(=O)(=O)c1ccc(N2C(=O)C3C4CC(C(Br)C4Br)C3C2=O)cc1` (configuration not stated), the inhibition is reported as -4.1%. Compound `O=[N+]([O-])c1ccc2c(c1)C(N1CCOCC1)/C(=C/C1(O)CCCCC1)O2` (configuration not stated) has an inhibition of 0.2%. Work on `COc1ccc(C(=O)Nc2ccc(S(=O)(=O)NC(C)C)cc2)cc1` yielded an inhibition of -3.1%. For `N/C(=N\OC(=O)/C=C/c1ccccc1)c1ccc(Br)cc1`, the inhibition was -0.5%. `O=C(O)CCCCc1nc2ccccc2s1` showed an inhibition of 6.8%. With `Cc1cc(=O)oc(C)c1C(=O)N1CCCCC1` the inhibition was -6.7%. With `CC1=C[C@H]2Cc3cc(C)cc(C)c3S(=O)(=O)[C@@H]2C=C1` the inhibition was -5.9%. `CC(C)=C1SC(N2CCN(c3cccc(C)c3)CC2)=NC1=O` was tested, and the inhibition was -5.6%. Work on `COc1ccc(/C=C/C(=O)Nc2cccnc2)cc1OC` yielded an inhibition of 13%. `Cc1ccc(C(=O)N/C(=C/c2cccs2)C(=O)NCC2CCCO2)cc1` (configuration not stated) was tested, and the inhibition was 0.4%. `COc1cc(C(=O)Nc2nccs2)cc(OC)c1OC` showed an inhibition of -0.7%. For `O=C(Cc1cccs1)Nc1cccc(-c2nc3ccccc3[nH]2)c1`, the inhibition was -1.9%. `Cc1ccc(C)c(NC(=S)NCC(c2cccnc2)N2CCOCC2)c1` (configuration not stated) was tested, and the inhibition was -5.6%. Work on `CCOC(=O)CSc1nnc(-c2ccncc2)o1` yielded an inhibition of 0.6%. `CCc1ccc(-c2nnn(Cc3nn[nH]n3)n2)cc1` was tested, and the inhibition was -1.9%. Work on `COc1ccc(C(=O)NC2CCN(C(=S)Nc3ccccc3)CC2)cc1` yielded an inhibition of -7.5%. With `c1ccc2sc(NN=C3CCCC3)nc2c1` the inhibition was 62.8% (active). With `CN(c1cccc(NC(=O)Nc2ccc(Cl)cc2)c1)S(C)(=O)=O` the inhibition was 50.6% (active). Work on `Cc1cccc(-n2c(C)cc(/C=N/NC(N)=S)c2C)c1` yielded an inhibition of 0.5%. `CCOC(=O)C1=C(N)N(c2ccc(C)cc2)C2=C(C(=O)CCC2)C1c1cccs1` (configuration not stated) showed an inhibition of -3.4%. With `COc1cccc(/C=N/Nc2cc(C)nc(-c3ccccc3O)n2)c1O` the inhibition was 9.6%. Compound `Cc1ccc(N(C(=O)c2ccc(CN3CCOCC3)o2)C(C(=O)NCCC(C)C)c2cccs2)c(C)c1` (configuration not stated) has an inhibition of -4.1%. With `CCCCc1cc(=O)oc2cc(C)cc(OCc3nn[nH]n3)c12` the inhibition was -6.7%. For `CCOc1ncccc1C(=O)OCc1cn2cc(Cl)ccc2n1`, the inhibition was -4.4%. Compound `O=C(/C=C/c1ccc2c(c1)OCO2)NCc1cn2cc(Cl)ccc2n1` has an inhibition of 5.7%. Work on `CC(C)(C)C1CCC(C(=O)Nc2cccnc2)CC1` (configuration not stated) yielded an inhibition of -3.4%. For `Cc1ccc(OC(=O)c2cc3ccccc3o2)cc1`, the inhibition was 73.3% (active). `CC(=O)Nc1cccc(-c2nc3ccccc3s2)c1C` was tested, and the inhibition was 52% (active). For `CNC(=O)COC(=O)c1cc(-c2ccc(OC)cc2)nc2ccccc12`, the inhibition was 54.2% (active). `Cc1cccc(C)c1-n1c(C)cc(/C=C2\C(=O)NN(c3ccccc3)C2=O)c1C` showed an inhibition of 13.6%. In the case of `COc1ccc(/C=N/NC(=O)c2ccccc2)cc1OS(=O)(=O)c1ccccc1`, the inhibition is reported as -2.1%. In the case of `O=C1OC(/C=C/c2ccccc2)=NC/1=C/c1ccco1`, the inhibition is reported as 53.5% (active). For `CCC(=O)Oc1cccc(C(=O)Nc2ccc(-c3nnc(-c4ccco4)o3)cc2)c1`, the inhibition was -4.9%. `O=C(Oc1ccc([N+](=O)[O-])cc1)c1ccc(Cl)c(S(=O)(=O)N2CCCCC2)c1` was tested, and the inhibition was -5.6%. For `CCOc1ccc(/C=N/NC(=O)C(C)Sc2ccccn2)cc1OCC` (configuration not stated), the inhibition was -6%. Work on `CCOC(=O)C(C)Sc1nc2ccccc2c(=O)n1CC1CCCCC1` (configuration not stated) yielded an inhibition of 1.4%. In the case of `COc1cc(/C=N/NC(=O)c2cc(C)n(-c3ccc(F)cc3)c2C)cc(OC)c1O`, the inhibition is reported as 5.2%. `CCOc1ccc(C(=O)Nc2cccc(-c3ccc4nncn4n3)c2)cc1` gave an inhibition of 37.7%. `COc1cc(/C=N/NC(=O)c2ccccc2)ccc1OS(=O)(=O)c1ccccc1` showed an inhibition of -2.6%. Work on `Cc1ccc2nc(-c3ccncc3)cc(C(=O)Nc3ccc(OC(F)F)cc3)c2c1` yielded an inhibition of -8%. `OC(CNCc1ccc(Cl)c(Cl)c1)c1ccccc1` (configuration not stated) gave an inhibition of -8.3%. `CCCCN(CC)CCCNC(=O)c1ccc(CSc2nc3ccncc3[nH]2)cc1` was tested, and the inhibition was 37.9%. For `O=c1oc(-c2ccco2)nc2sc3c(c12)CCCCC3`, the inhibition was 82.9% (active). For `O=C(CN1CCN(S(=O)(=O)/C=C/c2ccccc2)CC1)Nc1ccc(N2CCOCC2)cc1`, the inhibition was -7.8%. `c1csc(-c2nc(-c3ccncc3)no2)c1` showed an inhibition of 17.7%. Work on `O=C(O)Cc1sc(-c2ccc(C(=O)O)cc2)nc1-c1ccccc1` yielded an inhibition of -4.9%. For `COc1ccc(OC)c(/C=C/C(=O)OCC(=O)Nc2ccc3c(c2)OCCO3)c1`, the inhibition was 0.6%. With `COc1ccc(Cn2c(-c3ccc(Cl)cc3)c[n+]3ccccc23)cc1` the inhibition was 7.2%. With `CCCC(=O)Nc1ccc(C(=O)N/N=C/c2ccc[nH]2)cc1` the inhibition was -1.8%. `O=c1c2c(nc3nc[nH]n13)CCC2` gave an inhibition of -4.1%. With `O=C(O)c1ccc2c(c1)C(=O)N(c1ccc(/C=C/C(=O)c3ccccc3)cc1)C2=O` the inhibition was -0.5%. `Cc1cc(Br)ccc1SCC(=O)OCC(=O)NCc1ccc2c(c1)OCO2` showed an inhibition of -0.9%. Compound `CCN(C(=O)COC(=O)c1cc(S(=O)(=O)N2CCc3ccccc32)ccc1OC)C1CCS(=O)(=O)C1` (configuration not stated) has an inhibition of -6.8%. Work on `CC(C)N(Cc1nc(-c2ccc3c(c2)OCO3)no1)CC1CCC(=O)N1` (configuration not stated) yielded an inhibition of -8.8%. `CC(=O)n1c(C=Nc2ccccc2)c(O)c2ccccc21` was tested, and the inhibition was 61.6% (active). In the case of `O=C(NNc1cc(Cl)ccc1Cl)c1cccnc1Cl`, the inhibition is reported as -7.9%. With `O=C(CSC(=S)N1CCOCC1)c1ccccc1` the inhibition was 72.6% (active). `Cc1nc2ccc(NC(=O)C(F)(F)F)cc2o1` gave an inhibition of -2.2%. For `CC(=O)c1c(-c2ccccc2)c2ccccc2[nH]c1=O`, the inhibition was -6.4%. In the case of `COc1ccc(Nc2ncc(F)c(N3CCOCC3)n2)cc1`, the inhibition is reported as 75.2% (active). In the case of `COc1ccc(C=Nc2cccc3ncccc23)cc1`, the inhibition is reported as -0.8%. Work on `CSc1ccc(/C=N/N2CCN(Cc3ccccc3Cl)CC2)cc1` yielded an inhibition of -7.8%. Work on `CCC(C)c1ccc(NC(=S)NCc2ccccn2)cc1` (configuration not stated) yielded an inhibition of -3.2%. For `Cc1ccc2nc(-c3ccccc3)cc(C(=O)O)c2c1`, the inhibition was 15.5%. With `O=C(Nc1cccc(Cl)c1N1CCOCC1)c1ccc2c(c1)OCCO2` the inhibition was -0.6%. With `O=C(Oc1ccc(-c2nc(-c3ccccn3)no2)cc1)c1ccccc1` the inhibition was 65.5% (active). In the case of `CCOc1ccc(C(=O)Nc2cccc(SC)c2)cc1`, the inhibition is reported as 62.1% (active). `COc1ccc(/C(N)=N/OC(=O)Cc2ccccc2)cc1` gave an inhibition of 10.9%. `O=C1CCCc2c1nc(-c1cccc(Cl)c1)n2O` showed an inhibition of -1.6%. `CC(C)CC(=O)N/C(N)=N/c1nc2ccccc2s1` was tested, and the inhibition was 63.5% (active). In the case of `C/C(=N\Nc1ncc(Cl)cc1Cl)c1cccs1`, the inhibition is reported as 57.2% (active). Work on `COc1ccc(N=Cc2c(O)[nH]c3ccccc23)cc1OC` yielded an inhibition of 6%. `CCCOC(=O)C1=C(C)NC2=C(C(=O)C(C(=O)OC)C(C)C2)C1c1ccc(N(C)C)cc1` (configuration not stated) showed an inhibition of 0.8%. For `Cn1c(=NC(=O)C2CC2)sc2cc(F)cc(F)c21`, the inhibition was 0.6%. `COc1cccc(/C(C)=N/Nc2ncc(Cl)cc2Cl)c1` gave an inhibition of 4.4%. Work on `O=C(CCCN1C(=O)/C(=C/c2ccco2)SC1=S)Nc1ccccc1` yielded an inhibition of -3.2%. In the case of `CC(=O)Nc1ccc(-c2cn3cccnc3n2)cc1`, the inhibition is reported as 6.6%. `CC(OC(=O)c1ccc2ccccc2n1)C(=O)c1ccccc1` (configuration not stated) was tested, and the inhibition was 81.1% (active). For `COc1ccc(C(=O)/C=C/Nc2ccccn2)cc1`, the inhibition was 92.4% (active). For `c1ccc2[nH]c(-c3nc4ccccc4[nH]3)nc2c1`, the inhibition was 58.7% (active). Compound `C/C(=N\Nc1nc(Nc2ccccc2)nc(N2CCOCC2)n1)c1cccs1` has an inhibition of 5.5%. `Cn1c(=NC(=O)CSCC(=O)N2CCCCC2)sc2ccccc21` gave an inhibition of -5%. For `Cc1nc2ccc(NC(=S)N3CCC(C)CC3)cc2nc1C`, the inhibition was -2.6%. Work on `O=C(C1=C[C@H](c2coc3ccccc3c2=O)C[C@H](OCc2ccc(CO)cc2)O1)N1CCN(Cc2ccccc2)CC1` yielded an inhibition of -6.2%. For `COc1ccc(N(CC(=O)NC2CCCC2)C(=O)CS(=O)CC(=O)Nc2ccc3c(c2)OCO3)cc1` (configuration not stated), the inhibition was -6.6%.
